These results are taken from PubChem BioAssay AID651814 (National Center for Advancing Translational Sciences (NCATS), 2012).

Among all 2,100 compounds or so, about 590 (28%) were called active. Roughly 42% stayed inconclusive and do not appear here. The call rests on the fitted dose curve; in most records, active means well fitted inhibition curve with a large enough effect; inconclusive means small, poorly fitted or top-dose-only effect; inactive means flat fitted curve, though single readings scatter. The list shows a part of the results.
Potency means the concentration at half of the fitted maximal effect.

DNA dC->dU-editing enzyme APOBEC-3F (Homo sapiens), sequence (Q8IUX4 whole entry, looked up): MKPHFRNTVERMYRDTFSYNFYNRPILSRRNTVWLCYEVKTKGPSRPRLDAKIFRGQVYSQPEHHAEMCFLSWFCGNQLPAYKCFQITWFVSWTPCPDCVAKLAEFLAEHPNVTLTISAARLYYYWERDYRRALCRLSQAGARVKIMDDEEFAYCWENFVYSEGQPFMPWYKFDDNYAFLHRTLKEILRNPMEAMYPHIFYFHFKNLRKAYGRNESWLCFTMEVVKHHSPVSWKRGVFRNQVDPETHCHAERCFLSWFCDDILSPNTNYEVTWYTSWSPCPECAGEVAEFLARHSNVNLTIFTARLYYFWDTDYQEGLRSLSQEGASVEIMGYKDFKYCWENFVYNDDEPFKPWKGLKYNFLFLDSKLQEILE

This assay has as its target DNA dC->dU-editing enzyme APOBEC-3F (Homo sapiens) (UniProt Q8IUX4). Briefly: qHTS for inhibitors of Vif-A3F interactions: Cherry picks. Further: nearly all actives have a fitted effect of over 70% in size.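 On max response: % of control where 0% means no effect; active compounds raise eYFP fluorescence by blocking Vif-driven A3F loss.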 The following applies: HeLa A3F-eYFP + Vif (tagged APOBEC3F with the HIV-1 protein that degrades it), eYFP fluorescence, 24 h. The source says: The recent discovery and characterization of host restriction factors, which provide a potent defense to invading retroviruses, has provided new targets for antiviral drug development. APOBEC3G (A3G) and APOBEC3F (A3F) are potent cytidine deaminases that block HIV-1 replication; HIV-1 expresses the Vif protein, which counteracts A3G and A3F by binding to them and inducing their proteasomal degradation. The Vif-A3G and Vif-A3F interactions provide two potential targets for development of small molecules which can interfere with the ability of Vif to degrade A3G or A3F. […] To identify inhibitors that can interfere with Vif mediated degradation of A3G and A3F, we have developed Hela cell lines that stably express A3G or A3F tagged with eYFP at the C-terminal end (A3G-eYFP or A3F-eYFP, respectively) and Vif. In the absence of an inhibitor, Vif induces degradation of A3G-eYFP and A3F-eYFP, and the cells are not fluorescent. In the presence of an inhibitor, it is expected that Vif will be unable to degrade A3G-eYFP and/or A3F-eYFP, resulting in an increase in yellow fluorescence. In this assay, Vif A3F was screened against the cherry picks ordered from the MLSMR. NIH Chemical Genomics Center [NCGC] NIH Molecular Libraries Probe Centers Network [MLPCN] MLPCN Grant: MH093245 Assay Submitter (PI): Vinay Pathak, National Cancer Institute
A3F-Vif cells were harvested from T225 flask and resuspended in phenol free OPTI-MEM medium with 5% FBS. Then 5 uL of 140,000 cells/mL resuspended cells was dispensed into each well of low base Aurora COC 1,536-well plates (black walled, clear bottom) using a Multidrop Combi dispenser. After overnight culture at 37 deg C with 5% CO2, a total of 23 nL of compounds at 5 selected concentrations from the NPC or positive control (2 mM stock of MG132) in DMSO was transferred to each well of the assay plate using a pintool (Kalypsys, San Diego, CA), and the plates were further incubated at 37 deg C with 5% CO2 for 24 hours. After that, the plates were measured on Acumen Explorer (TTP Lab Tech). The fluorescence was detected by 488 nm/Ex and […].
(qHTS replaces the single test concentration by a dilution series.)
As to `CCN(CC)c1ccc(/C=N/NC(=S)NC)c(O)c1`, the max response is -6.91% (inactive).

For the molecule `COc1cc(/C=C2/CC/C(=C/c3ccc(O)c(OC)c3)C2=O)ccc1O`, the max response was -11.3% (inactive).

On to `COc1ccc(OC)c(NC(=O)Cn2cnc3onc(-c4ccc(Cl)cc4)c3c2=O)c1`, for which the max response was -18% (inactive).

`O=C(O)CSc1cc(NS(=O)(=O)c2cccc([N+](=O)[O-])c2)c2ccccc2c1O`: the max response was -12.8% (inactive).

As to `CN(C)c1ccc(/C=C(/C#N)C(=O)NCc2ccccc2)o1`, the Potency was 14.6 µM (active).

On to `NNC(=S)Nc1c(F)cc(F)cc1Br`, for which the max response is 1.43% (inactive).

On to `CC1(C(=O)NCc2cccs2)Cc2c(-c3ccc(C(N)=O)cc3)ccnc2O1` (configuration not stated), for which the max response was -27% (inactive).

For the molecule `CN(C)c1ccc(C=C2SC(=S)N(Cc3ccco3)C2=O)cc1`, the Potency is 4.98 µM (active).

In the case of `CCC(C)Sc1cc(-c2nc3ccccn3c2NC2CCCCC2)ccc1OC` (configuration not stated), the max response is -11.6% (inactive).

On to `COc1ccc(C(=O)NC(=S)NCc2cccnc2)cc1Cl`, for which the max response is -3.18% (inactive).

In the case of `CCN1C(=O)/C(=C/C=C2\N(CC)c3cc(S(=O)(=O)N(C)C)ccc3N2c2ccccc2)SC1=S`, the max response is -29.7% (inactive).

With `CS(=O)(=O)N(CC(=O)N1CCN(Cc2ccccc2)CC1)c1ccccc1F`, the max response is 0.272% (inactive).

As to `CCCCN1C(=O)c2cccc3cc(O)cc(c23)C1=O`, the max response is -4.14% (inactive).

In the case of `Cc1ccc(NC(=O)/C=C/c2ccc([N+](=O)[O-])s2)c(C)c1`, the Potency was 5.17 µM (active).

Consider `CC1CC(=O)C2=C(C1)OC(N)=C(C#N)C2c1coc2ccccc2c1=O` (configuration not stated), for which the max response was -25.1% (inactive).

As to `O=C(CSc1nc2ccccc2s1)c1cc2ccccc2o1`, the max response is -2.01% (inactive).

On to `C=C(C)CNC(=S)NNC(=O)c1ccco1`, for which the max response is 4.89% (inactive).

As to `CN1/C(=C\C=C2/SC(=S)NC2=O)C(C)(C)c2ccccc21`, the Potency is 4.44 µM (active).

In the case of `CN(C)c1ccc(/C=C2\Oc3ccc(C#Cc4cccc(N)c4)cc3C2=O)cc1`, the Potency was 12.5 µM (active).

As to `CCn1cc(/C=C/c2cc[n+](C)cc2)c2ccccc21`, the Potency is 0.79 µM (active).

As to `CCCCOc1nc2ccccc2nc1NS(=O)(=O)c1ccc(F)cc1`, the max response is 5.01% (inactive).

`NC(=S)N/N=C\c1ccc(-c2cccc(Cl)c2Cl)o1`: the max response is -18.7% (inactive).

Consider `NC(=O)CSc1nc2c(sc3ccccc32)c(=O)n1CCCC(=O)NCC1CCCO1` (configuration not stated), for which the max response was 3.7% (inactive).

Turning to `CCc1ccc2nc(N(CCCN(C)C)C(=O)c3ccc(S(=O)(=O)N(C)C4CCCCC4)cc3)sc2c1`, the max response was -4.66% (inactive).

On to `Cc1ccc(CSc2nc(-c3ccc(C(C)(C)C)cc3)nc3cc(=O)[nH]n23)cc1`, for which the max response was -0.911% (inactive).

Regarding `COC(=O)c1sccc1S(=O)(=O)N(CC(=O)Nc1cc(F)ccc1F)c1ccc(C)c(C)c1`, the max response was 4.72% (inactive).

In the case of `O=S(=O)(Nc1cccc2ncccc12)c1cccs1`, the max response was -3.96% (inactive).

Take `c1ccc(Nc2nc(-c3ccccn3)cs2)cc1`: the max response was -4.92% (inactive).

Take `O=c1c2ccccc2sc2ccc(NCCCN3CCOCC3)cc12`: the Potency is 20.6 µM (active).

As for `COc1cc(C(=O)N/N=C/C2CC=CCC2)cc(OC)c1OC` (configuration not stated), the max response is -15.3% (inactive).

For the molecule `Cc1cccc(C)c1Nc1nc2ccccc2nc1NS(=O)(=O)c1ccccc1`, the max response was -12.4% (inactive).

For `COc1cc(-c2noc(C)c2/C=C/c2ccc(OC(C)=O)cc2)cc(OC)c1OC`, the Potency is 0.627 µM (active).

Consider `O=C(O)c1cc(-c2ccc(/C=C3/SC(=S)N(Cc4ccccc4)C3=O)o2)ccc1Cl`, for which the Potency is 13 µM (active).

Consider `ClCC1NCC(c2ccccc2Cl)c2c1[nH]c1ccccc21` (configuration not stated), for which the max response was -5.81% (inactive).

Take `CS(=O)(=O)Nc1cccc(C2=NN(S(C)(=O)=O)C(c3ccc4c(c3)OCO4)C2)c1` (configuration not stated): the max response was -28.5% (inactive).

Turning to `O=C(Nc1cc(F)cc(F)c1)c1ccc(NCCc2ccccc2)c([N+](=O)[O-])c1`, the Potency was 20.6 µM (active).

As to `COc1ccc(/C=c2\s/c(=C/C(=O)c3ccc(C)cc3)[nH]c2=O)c(OC)c1`, the Potency is 18.4 µM (active).

`Cc1cccc(CN2C(=O)N/C(=C/c3ccc(C)s3)C2=O)c1`: the Potency is 9.94 µM (active).

For the molecule `c1cncc(-c2nc(NCc3cccs3)c3ccccc3n2)c1`, the max response is -5.9% (inactive).

As to `COc1ccc2cc(-c3nc(Cl)c4c5c(sc4n3)CC(C)CC5)c(=O)oc2c1` (configuration not stated), the Potency was 5.8 µM (active).

On to `COc1ccccc1OCC(=O)NNC(=O)Nc1ccc(Cl)cc1`, for which the Potency was 14 µM (active).

On to `Cc1ccc(-c2cc(C(=O)N/N=C/C(Br)=C/c3ccccc3)n[nH]2)o1`, for which the max response was -23.7% (inactive).

As for `O=C(NC(=S)Nc1c(Cl)cc(Cl)cc1Cl)c1ccccc1`, the max response is -0.292% (inactive).

For the molecule `O=C1S/C(=C/c2ccc(N3CCOCC3)o2)C(=O)N1Cc1c(F)cccc1Cl`, the Potency is 2.5 µM (active).

Regarding `COc1ccc2nc3ccccc3nc2c1NC(=O)c1ccc(Br)cc1`, the Potency was 18.4 µM (active).

For `COc1ccc2nc(SCC(=O)N3CC(=O)Nc4ccccc43)c(C#N)cc2c1`, the Potency is 10.3 µM (active).

Consider `COc1cccc(-c2ccc3c(N)c(C(=O)c4ccc(Br)cc4)sc3n2)c1`, for which the Potency was 10.3 µM (active).

Consider `CCN1C(=S)SC(=O)C1=C1C=C(C)N(Cc2ccco2)C(C)=C1`, for which the Potency is 17.7 µM (active).

With `N#C/C(=C\c1ccccc1[N+](=O)[O-])C(=O)NCc1ccccc1`, the max response is -6.74% (inactive).

Consider `CCOc1ccc(-c2cc(C(=O)N/N=C(\C)c3cccnc3)c3ccccc3n2)cc1`, for which the max response was -8.69% (inactive).

`CCOC(=O)/C=c1/s/c(=C\c2c(OC)ccc3ccccc23)c(=O)n1CC(=O)NCC1CCCO1` (configuration not stated): the Potency is 11.2 µM (active).

For `COc1ccccc1/C=C/C=N/n1c(-c2ccc(C)cc2)n[nH]c1=S`, the max response was -22% (inactive).

On to `COc1ccc(NC(=O)c2oc3ccc(S(=O)(=O)N4CCOCC4)cc3c2C)cc1`, for which the max response was -0.455% (inactive).

`CC(CC(=O)Nc1ccc2c(c1)c(=O)n(C)n2-c1ccccc1)c1ccccc1` (configuration not stated): the Potency is 4.98 µM (active).

Regarding `Cn1nnnc1SCCNCc1cc(Br)ccc1OCc1ccccc1Cl`, the max response is -14.7% (inactive).

On to `Cn1c2ccccc2c2ccc3c(c21)C(=O)C=CC3=O`, for which the max response was 5.63% (inactive).

For `CCOC(=O)/C=c1/s/c(=C/c2ccc3cc(OC)ccc3c2)c(=O)n1CC(=O)NCC1CCCO1` (configuration not stated), the Potency was 18.4 µM (active).
